Results taken from PubChem BioAssay (EPA / NIEHS).
Activity calls are given as the source filed them. How the source made its calls: active means hit-call score of the fitted dose curve at least 0.9, where 1 is the maximum; inactive means score below 0.9.

Experiments:
[1] = biological target: Bile acid receptor (Homo sapiens) (UniProt Q96RI1); assay: ATG_IR1_CIS: Attagene CIS-FACTORIAL HepG2 Assay for human Nuclear Receptor Subfamily 1 Group H Member 4 (NR1H4), IR1 submotif (AID 2282946); conditions: IR1 reporter transcription, actives raise or lower the signal
Outline: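 Fluorescence of capillary-separated, HpaI-digested RT-PCR reporter products gave IR1-element mRNA induction in HepG2 cells 24 h after dosing. Endogenous transcription factors drove the cis-regulated reporters; activity was fitted bidirectionally against DMSO.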

[2] = ATG_GRE_CIS: Attagene CIS-FACTORIAL HepG2 Assay for human Glucocorticoid Response Elements (GRE) (AID 2282947); conditions: HepG2 GRE cis-reporter, Attagene multiplex mRNA; actives raise or lower the signal
Outline: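 Fluorescence intensity of reporter-specific cDNA fragments, separated by capillary electrophoresis, provides the signal. Constructs carry cis-regulating promoters in transiently transfected HepG2 liver cells; 24 h incubation; fitting is bidirectional against DMSO.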

[3] = ATG_ISRE_CIS: Attagene CIS-FACTORIAL HepG2 Assay for human Interferon Regulatory Factor 1 (IRF1) binding to an Interferon-Stimulated Response Element (ISRE) (AID 2282948); conditions: HepG2 ISRE cis-reporter (Attagene), mRNA transcription readout; actives raise or lower the signal
Outline: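 Uses HepG2 liver cells transfected with cis-regulated reporters and measures mRNA 24 h post-dosing through RT-PCR, primer-extension labelling and capillary electrophoresis, with DMSO as negative control.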

[4] = ATG_M_32_CIS: Attagene CIS-FACTORIAL HepG2 Assay for M32 Transcription Factor (Internal Marker) (AID 2282949); conditions: HepG2 Attagene cis-factorial M32 reporter, mRNA; actives raise or lower the signal;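 further: background control marker of the multiplexed CIS panel rather than a real target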
Outline: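 HepG2 transfectants (cis-regulated reporter transcription units) dosed 24 h. Reporter mRNA by RT-PCR plus CE, analysed as gain or loss relative to DMSO.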

[5] = ATG_M_06_CIS: Attagene CIS-FACTORIAL HepG2 Assay for M06 Transcription Factor (Internal Marker) (AID 2282950); conditions: HepG2 Attagene CIS-FACTORIAL M06 internal marker reporter; actives raise or lower the signal
Outline: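 Cells (HepG2, transiently carrying cis-driven reporter units) receive chemical for 24 h before RNA isolation. Reporter cDNA is PCR-amplified, FAM-labelled by primer extension, HpaI-digested and sized on a capillary analyser.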

[6] = biological target: Hepatocyte nuclear factor 6 (Homo sapiens) (UniProt Q9UBC0); assay: ATG_HNF6_CIS: Attagene CIS-FACTORIAL HepG2 Assay for human Hepatocyte Nuclear Factor 6 (HNF6) (AID 2282952); conditions: HepG2 Attagene cis-factorial HNF6 reporter transcription; actives raise or lower the signal
Outline: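 Using cis-element reporters in HepG2 liver cells, the assay tracks endogenous factor-driven transcription 24 h post-dosing. Signal comes from 6-FAM-labelled, HpaI-digested RT-PCR fragments, with gain or loss scored against DMSO.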

[7] = biological target: Heat shock factor protein 1 (Homo sapiens) (UniProt Q00613); assay: ATG_HSE_CIS: Attagene CIS-FACTORIAL HepG2 Assay for human Heat Shock Transcription Factor 1 (HSE) (AID 2282953); conditions: HepG2 HSE cis-reporter, Attagene RNA transcription; actives raise or lower the signal
Outline: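 Liver-derived HepG2 cells carry transiently introduced multiple reporter units governed by cis promoters. Reporter RNA measured 24 h post-dose through reverse transcription, PCR amplification, fluorescent labelling and capillary electrophoresis, normalised to DMSO.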

[8] = ATG_MRE_CIS: Attagene CIS-FACTORIAL HepG2 Assay for human Metal Responsive Element (MRE) (AID 2282954); conditions: HepG2 MRE cis-reporter transcription, Attagene multiplex; actives raise or lower the signal
Outline: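 Measured here is mRNA induction from an MRE cis-element reporter in HepG2 after 24 h, quantified by fluorescence of labelled RT-PCR products on capillary electrophoresis; gain- and loss-of-signal fits use DMSO as baseline.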

[9] = ATG_PBREM_CIS: Attagene CIS-FACTORIAL HepG2 Assay for human Phenobarbital-responsive Enhancer Module (PBREM) (AID 2282955); conditions: HepG2 PBREM cis-reporter, Attagene multiplexed transcription; actives raise or lower the signal
Outline: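 HepG2, transient MRTU transfection, 24 h dosing; RNA → oligo(dT) RT → PCR → 6-FAM extension → HpaI → CE. Bidirectional fit vs DMSO.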

[10] = biological target: Paired box protein Pax-6 (Homo sapiens) (UniProt P26367); assay: ATG_Pax6_CIS: Attagene CIS-FACTORIAL HepG2 Assay for human Paired Box 6 (PAX6) (AID 2282956); conditions: HepG2 CIS-FACTORIAL PAX6 reporter transcription, RNA readout; actives raise or lower the signal
Outline: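 DMSO-referenced bidirectional fits of reporter mRNA fluorescence; HepG2 with transient cis-promoter MRTUs, 24 h post-dose, RT-PCR plus capillary electrophoresis detection.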

[11] = ATG_PXRE_CIS: Attagene CIS-FACTORIAL HepG2 Assay for human Pregnane X Receptor Element (PXRE) (AID 2282957); conditions: HepG2 Attagene CIS-FACTORIAL PXRE reporter, mRNA; actives raise or lower the signal
Outline: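 Using HepG2 transfected with multiple reporter transcription units, endogenous factor-driven transcription was scored as reporter mRNA after 24 h exposure.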

[12] = ATG_PPRE_CIS: Attagene CIS-FACTORIAL HepG2 Assay for human Peroxisome Proliferator-activated Response Element (PPRE) (AID 2282958); conditions: HepG2 PPRE cis-element reporter, Attagene transcription factor profiling; actives raise or lower the signal
Outline: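 Transcript-level reporter induction in transfected HepG2 cells after 24 h chemical exposure, quantified by fluorescence from RT-PCR products separated by capillary electrophoresis.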

[13] = ATG_RORE_CIS: Attagene CIS-FACTORIAL HepG2 Assay for human RAR-related Orphan Receptor Element (RORE) (AID 2282959); conditions: HepG2 Attagene cis-factorial RORE reporter, mRNA; actives raise or lower the signal
Outline: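 Multiplexed reporter assay measuring mRNA induction from a cis promoter element in transiently transfected HepG2 cells after 24 h treatment. Detection via RT-PCR and capillary electrophoresis fluorescence; DMSO serves as baseline.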

[14] = ATG_Sox_CIS: Attagene CIS-FACTORIAL HepG2 Assay for human SRY-box transcription factor (SOX) (AID 2282960); conditions: HepG2 Attagene cis-factorial SOX reporter, mRNA; actives raise or lower the signal
Outline: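 Cells were transfected with reporter constructs under cis-regulatory promoters, then exposed to chemicals for 24 h. Reporter transcripts were quantified by fluorescence after RT-PCR and capillary electrophoresis; activity was fitted in both directions against DMSO.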

[15] = biological target: Transcription factor Sp1 (Homo sapiens) (UniProt P08047); assay: ATG_Sp1_CIS: Attagene CIS-FACTORIAL HepG2 Assay for human Specificity Protein 1 (Sp1) (AID 2282961); conditions: HepG2 Sp1 cis-reporter transcription, actives raise or lower the signal
Outline: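 Measures mRNA induction of an Sp1-linked reporter in HepG2 cells 24 h post-dosing. Multiplexed reporters read by RT-PCR and capillary electrophoresis; DMSO serves as negative control and baseline.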

[16] = ATG_SREBP_CIS: Attagene CIS-FACTORIAL HepG2 Assay for human Sterol Regulatory Element Binding (SREBP) (AID 2282962); conditions: HepG2 Attagene cis-factorial SREBP reporter, mRNA; actives raise or lower the signal
Outline: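 In this cis-format assay, HepG2 liver cells express reporters controlled by promoter elements responsive to native transcription factors. Exposure lasts 24 h; reporter mRNA fluorescence from capillary electrophoresis gives the signal, fitted bidirectionally against DMSO.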

[17] = biological target: Signal transducer and activator of transcription 3 (Homo sapiens) (UniProt P40763); assay: ATG_STAT3_CIS: Attagene CIS-FACTORIAL HepG2 Assay for human Signal Transducer and Activator of Transcription 3 (STAT3) (AID 2282963); conditions: HepG2, Attagene cis-factorial STAT3 reporter transcription; actives raise or lower the signal
Outline: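 Fluorescence intensity of 6-FAM-labelled reporter fragments, separated by capillary electrophoresis after RT-PCR, gave the signal. Cells were HepG2 transfected with cis-element reporter units and treated 24 h; fitting was bidirectional relative to DMSO.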

[18] = ATG_TA_CIS: Attagene CIS-FACTORIAL HepG2 Assay for human TA Basal Promoter (AID 2282964); conditions: HepG2 Attagene CIS-factorial TA basal promoter reporter; actives raise or lower the signal
Outline: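 Background internal-marker endpoint from a 52-component HepG2 cis-reporter panel. Cells treated 24 h; reporter transcripts quantified via RT-PCR and CE fluorescence against DMSO baseline.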

[19] = ATG_TCF_b_cat_CIS: Attagene CIS-FACTORIAL HepG2 Assay for human T-Cell-Factor with beta-catenin (TCF/b-cat) (AID 2282965); conditions: HepG2 TCF/beta-catenin cis-reporter transcription, actives raise or lower the signal
Outline: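 Cells of the HepG2 line carry transiently transfected reporter units whose promoters respond to endogenous factors. Twenty-four hours post-dosing, reporter mRNA induction is measured by fluorescent RT-PCR and capillary electrophoresis, with DMSO as baseline.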

[20] = biological target: Hypoxia-inducible factor 1-alpha (Homo sapiens) (UniProt Q16665); assay: ATG_HIF1a_CIS: Attagene CIS-FACTORIAL HepG2 Assay for human Hypoxia Inducible Factor 1 (HIF1A) (AID 2282951); conditions: HepG2 Attagene cis-factorial HIF1a reporter transcription; actives raise or lower the signal
Outline: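 HepG2, transient cis-reporter library, 24 h dosing. RNA → RT (oligo dT) → PCR → 6-FAM primer extension → HpaI → CE. Bidirectional curve fit vs DMSO.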

Measured: AC50

Chain of Hepatocyte nuclear factor 6 (Homo sapiens) (Q9UBC0 whole entry, looked up, the tested form may be a part): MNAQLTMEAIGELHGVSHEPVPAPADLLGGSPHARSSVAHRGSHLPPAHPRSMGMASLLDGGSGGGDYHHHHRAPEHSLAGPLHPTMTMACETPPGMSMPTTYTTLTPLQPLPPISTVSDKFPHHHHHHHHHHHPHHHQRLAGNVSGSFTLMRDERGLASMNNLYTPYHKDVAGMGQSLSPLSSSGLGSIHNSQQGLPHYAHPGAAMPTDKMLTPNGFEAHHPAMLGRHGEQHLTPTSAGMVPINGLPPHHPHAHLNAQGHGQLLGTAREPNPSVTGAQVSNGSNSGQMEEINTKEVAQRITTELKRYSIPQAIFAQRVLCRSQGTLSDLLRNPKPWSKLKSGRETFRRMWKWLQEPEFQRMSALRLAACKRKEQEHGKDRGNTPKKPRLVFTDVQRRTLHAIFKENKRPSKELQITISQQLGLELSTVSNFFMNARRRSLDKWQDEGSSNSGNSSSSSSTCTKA
Chain of Bile acid receptor (Homo sapiens) (Q96RI1 whole entry, looked up): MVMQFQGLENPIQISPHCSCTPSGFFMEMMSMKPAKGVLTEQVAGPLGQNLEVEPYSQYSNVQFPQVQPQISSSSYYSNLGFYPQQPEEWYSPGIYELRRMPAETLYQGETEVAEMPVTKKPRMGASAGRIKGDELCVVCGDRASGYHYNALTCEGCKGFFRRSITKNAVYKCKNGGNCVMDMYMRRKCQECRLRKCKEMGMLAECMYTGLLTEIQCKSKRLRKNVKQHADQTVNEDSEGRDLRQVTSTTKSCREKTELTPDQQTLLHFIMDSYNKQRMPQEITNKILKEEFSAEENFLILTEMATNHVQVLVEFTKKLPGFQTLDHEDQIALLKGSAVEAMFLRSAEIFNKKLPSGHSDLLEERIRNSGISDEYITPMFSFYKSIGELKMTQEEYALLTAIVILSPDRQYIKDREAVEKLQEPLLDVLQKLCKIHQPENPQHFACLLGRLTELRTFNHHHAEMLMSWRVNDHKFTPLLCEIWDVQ
Chain of Heat shock factor protein 1 (Homo sapiens) (Q00613 whole entry, looked up): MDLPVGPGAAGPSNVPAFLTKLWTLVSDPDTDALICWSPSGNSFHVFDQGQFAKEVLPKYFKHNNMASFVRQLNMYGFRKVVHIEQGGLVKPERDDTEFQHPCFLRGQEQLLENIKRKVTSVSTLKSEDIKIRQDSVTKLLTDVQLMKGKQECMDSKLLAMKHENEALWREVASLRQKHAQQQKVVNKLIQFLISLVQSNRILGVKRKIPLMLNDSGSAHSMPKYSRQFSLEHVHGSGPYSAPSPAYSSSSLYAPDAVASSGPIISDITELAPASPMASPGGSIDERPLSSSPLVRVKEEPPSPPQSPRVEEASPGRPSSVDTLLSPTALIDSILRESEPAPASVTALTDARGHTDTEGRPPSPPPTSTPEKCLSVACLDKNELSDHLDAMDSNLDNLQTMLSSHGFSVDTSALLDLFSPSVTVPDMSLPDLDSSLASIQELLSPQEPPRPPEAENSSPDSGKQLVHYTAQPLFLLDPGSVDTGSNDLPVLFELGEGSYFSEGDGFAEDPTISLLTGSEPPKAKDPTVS
Chain of Hypoxia-inducible factor 1-alpha (Homo sapiens) (Q16665 whole entry, looked up): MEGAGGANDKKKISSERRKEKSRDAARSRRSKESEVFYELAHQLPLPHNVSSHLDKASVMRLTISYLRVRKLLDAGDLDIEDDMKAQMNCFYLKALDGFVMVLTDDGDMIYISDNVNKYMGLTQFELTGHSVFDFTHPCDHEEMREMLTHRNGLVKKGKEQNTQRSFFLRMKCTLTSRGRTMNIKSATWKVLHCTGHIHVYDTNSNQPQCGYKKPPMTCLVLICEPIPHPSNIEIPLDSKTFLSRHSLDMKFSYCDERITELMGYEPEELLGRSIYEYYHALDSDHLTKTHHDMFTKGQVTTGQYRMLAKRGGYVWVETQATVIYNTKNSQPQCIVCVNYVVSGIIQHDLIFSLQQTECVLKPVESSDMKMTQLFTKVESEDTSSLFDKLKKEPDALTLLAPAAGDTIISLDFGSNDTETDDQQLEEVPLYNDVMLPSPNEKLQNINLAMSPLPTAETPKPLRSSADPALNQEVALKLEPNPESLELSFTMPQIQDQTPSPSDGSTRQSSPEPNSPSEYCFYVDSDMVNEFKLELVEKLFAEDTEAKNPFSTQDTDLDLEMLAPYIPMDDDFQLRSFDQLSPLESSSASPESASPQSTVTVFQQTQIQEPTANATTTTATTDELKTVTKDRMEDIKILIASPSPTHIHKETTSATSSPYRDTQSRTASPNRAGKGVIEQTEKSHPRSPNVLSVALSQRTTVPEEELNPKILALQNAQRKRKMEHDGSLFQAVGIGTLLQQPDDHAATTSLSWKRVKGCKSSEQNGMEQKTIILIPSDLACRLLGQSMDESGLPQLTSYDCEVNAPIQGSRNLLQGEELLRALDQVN
Chain of Transcription factor Sp1 (Homo sapiens) (P08047 whole entry, looked up): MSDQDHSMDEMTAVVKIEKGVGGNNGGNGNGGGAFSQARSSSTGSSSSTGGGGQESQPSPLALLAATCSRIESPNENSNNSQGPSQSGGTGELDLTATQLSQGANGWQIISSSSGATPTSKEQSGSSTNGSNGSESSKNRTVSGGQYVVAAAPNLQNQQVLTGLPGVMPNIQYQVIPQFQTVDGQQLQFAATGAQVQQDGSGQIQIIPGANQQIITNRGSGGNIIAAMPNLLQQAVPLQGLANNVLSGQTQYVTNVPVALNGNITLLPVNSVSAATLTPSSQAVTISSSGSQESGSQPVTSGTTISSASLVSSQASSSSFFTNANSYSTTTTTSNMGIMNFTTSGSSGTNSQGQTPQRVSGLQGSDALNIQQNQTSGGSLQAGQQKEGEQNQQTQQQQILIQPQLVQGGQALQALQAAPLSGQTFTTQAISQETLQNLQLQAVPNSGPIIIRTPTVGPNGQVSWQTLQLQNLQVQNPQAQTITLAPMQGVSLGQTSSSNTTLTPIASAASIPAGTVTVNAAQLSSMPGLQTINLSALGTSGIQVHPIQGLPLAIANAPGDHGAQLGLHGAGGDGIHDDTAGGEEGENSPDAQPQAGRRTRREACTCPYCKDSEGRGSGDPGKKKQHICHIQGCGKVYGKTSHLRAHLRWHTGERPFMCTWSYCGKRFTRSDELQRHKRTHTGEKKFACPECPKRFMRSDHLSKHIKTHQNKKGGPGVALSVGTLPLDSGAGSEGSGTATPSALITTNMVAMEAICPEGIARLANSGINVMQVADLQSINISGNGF
Chain of Signal transducer and activator of transcription 3 (Homo sapiens) (P40763 whole entry, looked up, the tested form may be a part): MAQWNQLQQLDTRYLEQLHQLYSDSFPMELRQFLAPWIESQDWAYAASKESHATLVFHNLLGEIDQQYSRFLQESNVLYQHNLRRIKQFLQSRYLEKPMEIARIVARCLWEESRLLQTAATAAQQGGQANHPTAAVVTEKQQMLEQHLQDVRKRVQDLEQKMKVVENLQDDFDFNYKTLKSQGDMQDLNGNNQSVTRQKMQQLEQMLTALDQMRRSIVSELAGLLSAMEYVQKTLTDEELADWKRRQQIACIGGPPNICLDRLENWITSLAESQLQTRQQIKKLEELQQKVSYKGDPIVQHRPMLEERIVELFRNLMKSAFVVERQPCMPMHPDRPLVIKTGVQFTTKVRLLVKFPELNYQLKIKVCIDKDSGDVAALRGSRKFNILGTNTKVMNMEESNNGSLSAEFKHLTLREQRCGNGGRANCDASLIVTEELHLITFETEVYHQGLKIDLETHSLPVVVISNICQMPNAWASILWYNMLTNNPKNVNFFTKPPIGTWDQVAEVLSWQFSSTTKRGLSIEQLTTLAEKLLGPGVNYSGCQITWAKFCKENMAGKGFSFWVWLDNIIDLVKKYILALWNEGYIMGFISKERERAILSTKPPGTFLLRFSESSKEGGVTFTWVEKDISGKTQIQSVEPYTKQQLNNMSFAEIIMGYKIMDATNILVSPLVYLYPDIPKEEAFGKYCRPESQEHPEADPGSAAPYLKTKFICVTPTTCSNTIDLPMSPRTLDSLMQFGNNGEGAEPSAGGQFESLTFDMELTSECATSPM
Chain of Paired box protein Pax-6 (Homo sapiens) (P26367 whole entry, looked up): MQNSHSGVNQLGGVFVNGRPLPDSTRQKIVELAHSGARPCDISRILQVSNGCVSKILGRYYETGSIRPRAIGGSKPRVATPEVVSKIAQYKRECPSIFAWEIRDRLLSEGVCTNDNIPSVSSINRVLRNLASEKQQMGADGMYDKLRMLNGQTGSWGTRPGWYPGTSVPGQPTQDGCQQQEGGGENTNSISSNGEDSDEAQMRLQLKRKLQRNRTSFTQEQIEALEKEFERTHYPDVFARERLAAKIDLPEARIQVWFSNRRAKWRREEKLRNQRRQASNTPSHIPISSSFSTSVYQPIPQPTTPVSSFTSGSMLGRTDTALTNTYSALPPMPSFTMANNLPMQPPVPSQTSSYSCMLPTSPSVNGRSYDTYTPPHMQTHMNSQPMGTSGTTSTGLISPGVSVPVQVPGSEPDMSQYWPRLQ

CCOC(=O)CC(SP(=O)(OC)OC)C(=O)OCC (centres undefined)
active: [11] 34.8 µM | [12] 39.7 µM
not listed: [20]
inactive: all other assays above

CCOP(=S)(OCC)Oc1cc(C)nc(C(C)C)n1
active: [9] 9.92 µM | [11] 4.15 µM | [12] 26 µM | [16] 21.7 µM
not listed: [1] | [19]
inactive: all other assays above

CCOP(=O)(NC(C)C)Oc1ccc(SC)c(C)c1 (centres undefined)
active: [9] 16.2 µM | [11] 2.73 µM | [12] 21.4 µM | [16] 19.6 µM
not listed: [7] | [19] | [20]
inactive: all other assays above

C=C(C)[C@H]1Cc2c(ccc3c2O[C@@H]2COc4cc(OC)c(OC)cc4[C@@H]2C3=O)O1
active: [8] 0.0899 µM | [9] 0.0505 µM | [12] 0.0321 µM | [15] 0.039 µM | [16] 0.00445 µM
not listed: [20]
inactive: all other assays above

O=c1ccc(=O)[nH][nH]1
active: [11] 26.7 µM
not listed: [2] | [9] | [12] | [19] | [20]
inactive: all other assays above

CC(C)N(C(=O)SCC(Cl)=C(Cl)Cl)C(C)C
active: [1] 19.9 µM | [8] 29.1 µM | [11] 3.05 µM | [16] 29.1 µM
not listed: [12] | [19] | [20]
inactive: all other assays above

CCCOCC(=Nc1ccc(Cl)cc1C(F)(F)F)n1ccnc1
active: [11] 3.63 µM | [12] 2.67 µM | [16] 7.5 µM
not listed: [13] | [19]
inactive: all other assays above

N#CSCSC#N
active: [11] 1.26 µM
not listed: [19]
inactive: all other assays above

C#CCC1=C(C)C(OC(=O)C2C(C=C(C)C)C2(C)C)CC1=O (centres undefined)
active: [3] 71.2 µM | [4] 90.5 µM | [6] 50 µM | [7] 74.8 µM | [8] 72.2 µM | [9] 4.27 µM | [10] 72.1 µM | [11] 1.15 µM | [12] 13.2 µM | [14] 82 µM | [15] 50 µM | [16] 31 µM
inactive: [1] | [5] | [13] | [17] | [18]
